# About 4,000 (1%) of roughly 390,000 compounds were called active. Entries that show only a call come without a potency. Inconclusive results (about 7%) are left out. Calls follow the shape of the dose curve; as a rule, active = well fitted inhibition curve with a large enough effect; inconclusive = small, poorly fitted or top-dose-only effect, or another doubt; inactive = no such curve, though single readings can be large or run the other way. This excerpt belongs to a sample that is enriched for actives.
# Target: DNA polymerase iota (Homo sapiens) (UniProt Q9UNA4)
# Assay: qHTS for Inhibitors of Polymerase Iota
# Conditions: Pol iota fluorescent replication assay, 10 min; series mostly up to 115 µM
# From the text: DNA polymerases, such as Pol iota, are specifically involved in DNA repair. Pol iota specifically plays an important role in translesion synthesis, where the normal high-fidelity DNA polymerases cannot proceed and DNA synthesis stalls. […] Thus, while pol eta's (and most likely iota's) normal function is to protect humans against the deleterious consequences of DNA damage, under certain conditions they can have deleterious effects on human health. As a consequence, we propose to utilize a high throughput replication assay to identify small molecule inhibitors of pol iota.
# In a collaboration between the National Institute of Child Health & Human Development (NICHD) and NIH Chemical Genomics Center, a high-throughput, fluorescent screen was developed to screen the NIH Molecular Libraries Small Molecule Repository (MLSMR). This screen is used to identify inhibitors of pol iota.
# NIH Chemical Genomics Center [NCGC]
# NIH Molecular Libraries Probe Centers Network [MLPCN]
# Assay Submitter (PI): Roger Woodgate, NICHD)
# Three microliters of reagents (buffer in column 3 and 4 as negative control and 10 nM Pol iota in columns 1, 2, and 5-48) will be dispensed into 1,536-well black solid-bottomed plate. Compounds (23 nL) will be transferred via Kalypsys pin tool equipped with 1536-pin array. The plates will then be incubated for 15 min at room temperature, and 1 µL substrate (50 nM final concentration) will be added to start the reaction and kinetically read twice at 0 min and 10 min on the Viewlux reader.
# Potency is read from the fitted curve at half-maximal effect.
# Sequence of DNA polymerase iota (Homo sapiens) (Q9UNA4 whole entry, looked up): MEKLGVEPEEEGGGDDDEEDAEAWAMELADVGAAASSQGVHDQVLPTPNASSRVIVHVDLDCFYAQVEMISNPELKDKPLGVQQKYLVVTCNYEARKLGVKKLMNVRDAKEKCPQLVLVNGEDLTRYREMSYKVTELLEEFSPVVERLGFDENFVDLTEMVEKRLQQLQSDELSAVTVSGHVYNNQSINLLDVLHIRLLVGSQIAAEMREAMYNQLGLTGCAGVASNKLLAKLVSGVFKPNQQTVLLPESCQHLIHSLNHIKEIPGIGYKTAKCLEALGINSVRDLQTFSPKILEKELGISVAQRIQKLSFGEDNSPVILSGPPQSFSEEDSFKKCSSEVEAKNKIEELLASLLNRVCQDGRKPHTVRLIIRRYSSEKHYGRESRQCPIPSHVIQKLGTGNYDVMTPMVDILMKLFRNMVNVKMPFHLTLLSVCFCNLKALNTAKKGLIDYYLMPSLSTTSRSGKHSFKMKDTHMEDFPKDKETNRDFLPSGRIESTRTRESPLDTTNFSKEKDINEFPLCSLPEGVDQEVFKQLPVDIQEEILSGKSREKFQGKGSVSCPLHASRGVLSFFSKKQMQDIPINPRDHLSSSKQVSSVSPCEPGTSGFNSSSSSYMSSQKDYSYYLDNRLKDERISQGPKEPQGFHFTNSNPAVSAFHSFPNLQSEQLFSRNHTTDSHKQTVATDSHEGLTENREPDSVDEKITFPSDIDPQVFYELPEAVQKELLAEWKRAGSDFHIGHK
row,SMILES,Potency
1,O=S(=O)(Nc1ccc2[nH]ncc2c1)c1ccccc1Cl,inactive
2,Cc1ccc(C)c(NS(=O)(=O)c2ccc(OCC(=O)NCc3cccnc3)cc2)c1,inactive
3,Cc1ccc(NC(=O)CN(C)CC(=O)Nc2cccc(F)c2)cc1[N+](=O)[O-],inactive
4,c1csc(-c2nnc(COc3ccc4c(c3)OCO4)o2)c1,inactive
5,CC(=O)NBr,inactive
6,CC(C)(C)c1ccc(CN2C(=O)CN=C(c3ccccc3)c3ccccc32)cc1,inactive
7,Cc1nnc(NCc2ccccc2)c2c1nnn2Cc1ccc(F)cc1,inactive
8,CC(C)N1C(=S)SC(C)(C)C1n1oc(=O)n(-c2ccc(Cl)c(Cl)c2)c1=O (stereo not given),inactive
9,CC[C@H]1CN2CCc3cc(OC)c(OC)cc3[C@@H]2C[C@@H]1C[C@H]1NCCc2cc(OC)c(OC)cc21,inactive
10,CCN(CC)C(=O)Oc1ccc(Br)cc1C(=O)Nc1ccc(F)c(Cl)c1,inactive
11,CCOC(=O)c1ccc(N2C(=O)c3[nH]nc(-c4ccccc4)c3C2c2ccc(C(C)C)cc2)cc1 (stereo not given),inactive
12,Cc1cc(/C=C2/C(=O)NC(=O)N(Cc3ccco3)C2=O)c(C)n1-c1ccc(C(=O)O)cc1,14.1 µM (active)
13,CCOc1ccc(C(NC(=O)c2cc(OC)c(OC)c(OC)c2)c2cc(Cl)c3cccnc3c2O)cc1 (stereo not given),inactive
14,O=C(C1CCN(S(=O)(=O)c2ccc(Br)s2)CC1)N1CCN(c2ccccc2)CC1,inactive
15,COc1ccc(N2C(=O)/C(=C/c3ccco3)C(=O)NC2=S)cc1,4.47 µM (active)
16,O=C1C=C(NS(=O)(=O)c2ccccc2)C(=O)c2ccccc21,inactive
17,CCOC(=O)c1ncn2c1[C@@H]1CCCN1C(=O)c1cc(OC)ccc1-2,inactive
18,CC(=O)c1c(O)c(C)c(O)c(Cc2c(O)c3c(c(C(=O)/C=C/c4ccccc4)c2O)OC(C)(C)C=C3)c1O,50.1 µM (active)
19,O=C(CN1CCCC1=O)NCCc1ccccc1,inactive
20,COc1cc(C2c3cc4c(cc3C(O)C3COC(=O)C23)OCO4)cc(OC)c1OC (stereo not given),inactive
21,CCCCOP(=O)(c1ccc(N(C)C)cc1)C(O)c1cc(OC)ccc1OC (stereo not given),inactive
22,CC(C)(C)c1ccc(C(=O)NCc2ccco2)cc1,inactive
23,CC(CCn1cccn1)NC(=O)CCc1nnc(CCc2ccccc2)o1 (stereo not given),inactive
24,CNCC[C@H](Oc1ccc(C(F)(F)F)cc1)c1ccccc1,inactive
25,O=C1CC(=O)N(Cc2ccccc2)C(=O)N1CCCCCCN1C(=O)CC(=O)N(Cc2ccccc2)C1=O,17.8 µM (active)
26,Cn1cc(/C=C/c2nc3ccccc3c(=O)n2-c2ccccc2)c2ccccc21,inactive
27,O=C(O)c1cc[c]([Sb](=[O])([OH])[OH])cc1[N+](=O)[O-],1 µM (active)
28,CCc1ccccc1NC(=O)c1sc2nc3c(cc2c1N)CN(Cc1ccccc1)CC3,inactive

row,SMILES,Potency
1,O=c1c2ccccc2nc(/C=C/c2ccco2)n1-c1ccccc1O,44.7 µM (active)
2,CC(=O)c1ccc(OC(=O)N2CCOCC2)cc1,inactive
3,O=C1NC(=O)N(c2ccccc2)C(=O)/C1=C/c1ccc([N+](=O)[O-])s1,11.2 µM (active)
4,COc1cc([C@@H]2c3cc4c(cc3[C@H](OC(C)=O)[C@H]3COC(=O)[C@H]23)OCO4)cc(OC)c1OC,inactive
5,O=C1NC(=O)N(Cc2ccco2)C(=O)/C1=C\c1cccn1CCOc1ccccc1,22.4 µM (active)
6,O=[N+]([O-])c1ccc(Cl)c(Cl)c1,inactive
7,O=C(NCc1cccs1)c1ccc(Br)o1,inactive
8,CC1=NNC(=O)C1Cc1c(Cl)cccc1Cl (stereo not given),inactive
9,O=C(O)/C=C/c1ccc2c(c1)OCO2,inactive
10,O=c1c2ccccc2nc(/C=C/c2ccc(F)cc2)n1-c1ccccc1O,inactive
11,CCOC(=O)C(NS(=O)(=O)c1ccc(C)cc1)(C(F)(F)F)P(=O)(OCC(C)C)OCC(C)C (stereo not given),inactive
12,CCOCCCNC(=O)c1c(NC(=O)c2nc(SC)ncc2Cl)sc2c1CCCC2,inactive
13,CCOP(=O)(OCC)C(Nc1cccc(C)c1)c1ccc(F)cc1 (stereo not given),inactive
14,S=C(Nc1ccc(Br)cc1Cl)N1CCC2(CC1)OCCO2,inactive
15,O=c1[nH]c(=S)[nH]c(O)c1/C=C1\C=Nc2ccccc21,inactive
16,N#Cc1c(Cl)c(Cl)c(Cl)c(C#N)c1Cl,1.58 µM (active)
17,Cc1ccc(NC(=O)O/N=C/c2cccc([N+](=O)[O-])c2)cc1,inactive
18,CO[C@H]1[C@@H](O)[C@@H](C)O[C@H](O[C@H]2[C@H](Oc3cccc4c(O)c5c(=O)oc6ccc(C)c7c(=O)oc(c34)c5c67)O[C@H](C)[C@H](O)[C@@H]2O)[C@@H]1O,20 µM (active)
19,Cn1c(=O)oc2cc(S(=O)(=O)N3CCC(C(=O)Nc4ccc(OC(F)(F)F)cc4)CC3)ccc21,inactive
20,Cc1ncoc1C(=O)NCCC(c1ccccc1)c1ccccc1,inactive
21,Cc1ccccc1NC(=O)c1c(NC(=O)c2ccccc2F)sc2c1CCC(C)C2 (stereo not given),inactive
22,O=C1NC(=O)N(Cc2ccco2)C(=O)/C1=C\c1ccc(-c2ccc(F)cc2)o1,11.2 µM (active)
23,O=C(c1ccccc1[N+](=O)[O-])N1CCC2(CC1)OCCO2,inactive
24,O=P1(Oc2ccccc2)CC(O)C(O)C(COCc2ccccc2)O1 (stereo not given),inactive
25,O=C(Oc1ccc2c(c1)CCC2)N1CCOCC1,inactive
26,O=C1c2ccccc2NC(c2ccccc2O)N1NS(=O)(=O)c1ccccc1 (stereo not given),inactive
27,CCCCN1C2CCC1CC(OC(c1ccc(F)cc1)c1ccc(F)cc1)C2 (stereo not given),inactive
